# Inconclusive results are not listed. A call without a number means that no potency is given here. Active and inactive are the calls of the source. Unless noted, the call rests on the fitted dose curve; in most records, active means well fitted curve in the direction sought with a large enough effect; inconclusive means small, poorly fitted or top-dose-only effect, or another doubt; inactive means no such curve, though single readings can be large; an effect the other way counts as inactive or inconclusive.
# Tests used:
# [1] = target: Cytochrome P450 3A4 (Homo sapiens) (UniProt P08684); assay: qHTS Assay for Activators of Cytochrome P450 3A4 (AID 885); further: nearly all actives have a fitted effect of over 65% in size
# Chain of Cytochrome P450 3A4 (Homo sapiens) (P08684 whole entry, looked up): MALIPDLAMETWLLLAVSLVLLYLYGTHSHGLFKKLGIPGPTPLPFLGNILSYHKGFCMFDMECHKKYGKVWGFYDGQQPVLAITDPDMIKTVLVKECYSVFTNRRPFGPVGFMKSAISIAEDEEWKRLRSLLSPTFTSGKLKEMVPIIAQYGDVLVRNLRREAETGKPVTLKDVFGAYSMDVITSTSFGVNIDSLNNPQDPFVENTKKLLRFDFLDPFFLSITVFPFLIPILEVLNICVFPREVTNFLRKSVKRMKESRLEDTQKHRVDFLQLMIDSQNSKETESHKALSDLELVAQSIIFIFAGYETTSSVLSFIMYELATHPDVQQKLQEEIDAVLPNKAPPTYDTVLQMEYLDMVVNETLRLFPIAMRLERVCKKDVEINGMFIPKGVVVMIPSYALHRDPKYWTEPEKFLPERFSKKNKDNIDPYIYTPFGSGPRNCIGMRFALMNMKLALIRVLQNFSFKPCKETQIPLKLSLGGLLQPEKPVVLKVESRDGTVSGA
# How it was run: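 Using 20nM recombinant human CYP3A4 in potassium phosphate (200mM), substrate Luciferin-PPXE at 25uM, luminescent luciferin detection followed a 60-min RT NADPH reaction; data scaled to 57 uM ketoconazole.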
# [2] = Confirmation and Secondary Assay for Modulators of Hemoglobin Beta Chain Splicing at IVS2 654 locus (AID 910);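 further: per-well total GFP intensity by laser scanning cytometry after 2-day treatment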
# How it was run: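 HeLa cells stably carrying EGFP interrupted by mutant beta-globin IVS2-654 intron (CMV-driven) were treated with compound for 2 days at 37C; corrected splicing was scored as total peak GFP intensity per well (488 nm excitation, 500-520 nm emission).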
# [3] = Confirmation and Secondary Assay for Modulators of Hemoglobin Beta Chain Splicing at IVS2 705 locus (AID 930);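 further: HeLa cells stably expressing the EGFP-705 splicing reporter; GFP fluorescence per well restored by corrected splicing of the IVS2-705 intron in EGFP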
# How it was run: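 Secondary splice-site specificity test uses HeLa expressing CMV-driven EGFP interrupted by IVS2-705; cells were treated 2 days at 37C with 500 nM antisense PNA as positive control.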
# [4] = qHTS Assay for Lipid Storage Modulators (AID 1519; calls by dose curve); settings: Drosophila S3 cells, BODIPY lipid droplet/cell ratio, laser cytometry, cells loaded with oleic acid; for activity change, negative = inhibition: at 57.5 µM (top of the series)
# How it was run: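 Cells seeded at 5,000 per well were treated with compounds over a concentration series and loaded with oleic acid (400 uM, as added). Lipid droplet fluorescence (488 nm excitation, 500-530 nm channel) was read by laser-scanning cytometry and normalized to 20 uM Triacsin C.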
# [5] = target: Ubiquitin carboxyl-terminal hydrolase 1 (Homo sapiens) (UniProt O94782); assay: Inhibitors of USP1/UAF1: Pilot qHTS (AID 504865);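 further: rhodamine fluorescence freed from ubiquitin-rhodamine substrate followed over time; top concentration of the series differs between compounds; nearly all actives have a fitted effect of over 35% in size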
# Chain of Ubiquitin carboxyl-terminal hydrolase 1 (Homo sapiens) (O94782 whole entry, looked up): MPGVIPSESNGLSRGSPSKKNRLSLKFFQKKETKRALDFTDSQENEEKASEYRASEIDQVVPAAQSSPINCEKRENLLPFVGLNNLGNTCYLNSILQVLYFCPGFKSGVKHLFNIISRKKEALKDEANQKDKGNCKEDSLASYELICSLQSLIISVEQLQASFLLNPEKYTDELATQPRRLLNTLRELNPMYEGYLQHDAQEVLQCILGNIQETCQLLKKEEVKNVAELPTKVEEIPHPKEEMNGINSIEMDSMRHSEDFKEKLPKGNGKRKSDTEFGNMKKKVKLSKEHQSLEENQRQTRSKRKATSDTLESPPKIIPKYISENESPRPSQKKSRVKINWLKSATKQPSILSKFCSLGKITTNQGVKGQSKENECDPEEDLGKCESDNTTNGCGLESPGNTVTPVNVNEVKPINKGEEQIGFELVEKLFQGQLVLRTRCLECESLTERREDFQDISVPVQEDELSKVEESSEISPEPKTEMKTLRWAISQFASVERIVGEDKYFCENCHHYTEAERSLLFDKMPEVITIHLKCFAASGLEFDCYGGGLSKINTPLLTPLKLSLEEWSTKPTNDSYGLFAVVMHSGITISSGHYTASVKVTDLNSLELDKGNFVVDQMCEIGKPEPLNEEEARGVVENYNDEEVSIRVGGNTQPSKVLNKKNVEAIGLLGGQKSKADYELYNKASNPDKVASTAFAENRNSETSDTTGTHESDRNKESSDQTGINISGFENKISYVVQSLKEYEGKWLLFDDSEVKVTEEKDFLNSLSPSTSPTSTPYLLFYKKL
# How it was run: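 Enzyme-free wells gave the negative control, while test wells held 1nM USP1/UAF1 preincubated with compound for 15 min at room temperature. Ub-Rho at 150nM final started the reaction, and fluorescence at 480/540 nm was recorded kinetically.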
# [6] = measured here: cell count channel max response
# [7] = measured here: lipid channel max response
SMILES,Potency [1],Potency [2],Potency [3],"activity change, negative = inhibition [4]","max response [4, 6] [%]","max response [4, 7] [%]",Potency [5]
CC12CCC3C(=CCc4cc(O)ccc43)C1CCC2=O (stereo unspecified),inactive,inactive,inactive,5.72% (inactive),-12.9,-6.28,inactive
O=C(CCc1ccc(O)cc1)c1c(O)cc(O)cc1O[C@H]1OC(CO)C(O)C(O)C1O (stereo partly specified),inactive,inactive,inactive,6.17% (inactive),25.3,27.2,inactive
Cc1cc(O)c(C=O)c(O)c1C(=O)O,inactive,inactive,inactive,3.98% (inactive),6.58,11.5,inactive
COc1cccc(O)c1O,inactive,inactive,inactive,7.71% (inactive),9.09,20.7,inactive
CC(Oc1ccccc1)C(=O)NC1C(=O)N2C(C(=O)O)C(C)(C)S[C@@H]12 (stereo partly specified),inactive,inactive,inactive,7.31% (inactive),11.7,21.7,inactive
COc1cc(-c2oc3cc(O)ccc3c(=O)c2O)ccc1O,inactive,inactive,inactive,-2.65% (inactive),-22.8,-26.5,inactive
CC(=O)O[C@](C)(CCC=C(C)C)C1CC=C(C)CC1 (stereo partly specified),inactive,,inactive,3.31% (inactive),17.9,22,inactive
Nc1nc2c(ncn2C2OC(CO)CC2O)c(=O)[nH]1 (stereo unspecified),,inactive,inactive,6.37% (inactive),3.55,10.6,inactive
COc1cc(-c2cc(=O)c3c(O)c(OC)c(OC)c(OC)c3o2)cc(OC)c1OC,inactive,inactive,inactive,0.715% (inactive),5.14,8.84,inactive
CCC(C)C(NC)C(=O)O (stereo unspecified),,inactive,inactive,5.09% (inactive),17.4,24.1,inactive
C[C@]12CCC3c4ccc(OC(=O)c5ccccc5)cc4CCC3C1CCC2=O (stereo partly specified),,inactive,inactive,11.1% (inactive),14.4,28.4,inactive
CC(CCC(=O)O)C1CCC2C3CC[C@H]4CC(O)CC[C@@]4(C)C3CC(O)[C@]12C (stereo partly specified),,inactive,inactive,8.52% (inactive),-1.9,10.5,inactive
COC1C(O)CC(=O)OC(C)C/C=C/C=C/[C@@H](OC2CCC(N(C)C)C(C)O2)C(C)C[C@@H](CC=O)[C@@H]1O[C@H]1OC(C)[C@H](O[C@@H]2C[C@@](C)(O)C(O)C(C)O2)C(N(C)C)C1O (stereo partly specified),,inactive,,4.53% (inactive),15.4,26.5,inactive
NC1(C(=O)O)CCCC1,,inactive,inactive,-0.822% (inactive),7.47,7.88,inactive
O=C(O)CCC(=O)OC[C@@H](NC(=O)C(Cl)Cl)C(O)c1ccc([N+](=O)[O-])cc1 (stereo partly specified),,inactive,inactive,7.24% (inactive),16.6,25.2,inactive
NC(Cn1ccc(=O)c(O)c1)C(=O)O (stereo unspecified),,inactive,inactive,3.76% (inactive),3.01,10.8,inactive
COc1c(O)cc2c(-c3ccccc3)cc(=O)oc2c1OC,inactive,,inactive,5.27% (inactive),6.33,14.2,inactive
CC(=O)OCC(=O)[C@@]12OC(C)(C)OC1CC1C3CC(F)C4=CC(=O)C=C[C@@]4(C)[C@@]3(F)C(O)C[C@]12C (stereo partly specified),,inactive,inactive,5.49% (inactive),3.91,12.9,inactive
CNC1C(O)C(O)C(CO)O[C@H]1OC1C(O[C@@H]2C(O)C(O)[C@@H](N=C(N)N)C(O)C2N=C(N)N)OC(C)[C@]1(O)C=O (stereo partly specified),,inactive,inactive,11.1% (inactive),10.8,24.1,inactive
O=S(=O)(O)c1cc(N=C=S)ccc1/C=C/c1ccc(N=C=S)cc1S(=O)(=O)O,,inactive,inactive,9.64% (inactive),-3.47,10.3,inactive
CC1(C)CC2C1CCC1(C)OC2(C)CCC1O (stereo unspecified),inactive,,inactive,2.02% (inactive),12.1,15.9,inactive
O=c1cc(-c2ccccc2)oc2cc(O)c(O)cc12,,inactive,,-1.09% (inactive),-7.11,-6.23,inactive

SMILES,Potency [1],Potency [2],Potency [3],"activity change, negative = inhibition [4]","max response [4, 6] [%]","max response [4, 7] [%]",Potency [5]
CCOC(=O)OC(C)OC(=O)C1N2C(=O)C(NC(=O)C(N)c3ccccc3)C2SC1(C)C (stereo unspecified),,inactive,inactive,6.11% (inactive),21.6,29.1,inactive
CC1CC[C@@]2(C(=O)O)CCC3(C)C(=CCC4[C@]5(C)CC(O)C(O)[C@](C)(CO)C5C(O)C[C@@]43C)C2C1C (stereo partly specified),,inactive,inactive,7.29% (inactive),14.9,28.6,inactive
CC(=O)OC1C(=O)[C@@]2(C)C(O)CC3OC[C@]3(OC(C)=O)C2C(OC(=O)c2ccccc2)[C@]2(O)CC(OC(=O)C(O)C(NC(=O)c3ccccc3)c3ccccc3)C(C)=C1C2(C)C (stereo partly specified),,inactive,inactive,-3.78% (inactive),1.34,-0.503,inactive
NCC1O[C@@H](OC2C(N)C[C@H](N)[C@@H](O[C@H]3OC(CO)C(O)C(N)C3O)C2O)C(O)C(O)C1O (stereo partly specified),,inactive,inactive,12.1% (inactive),13.1,29.6,inactive
CC(=O)Oc1ccc2c(c1OC(C)=O)OCC1(O)Cc3c(cc(OC(C)=O)c(OC(C)=O)c3OC(C)=O)C21 (stereo unspecified),,inactive,inactive,0.943% (inactive),9.82,11.3,inactive
CC1(C)OC2CC3C4CC(F)C5=CC(=O)CC[C@@]5(C)C4C(O)C[C@@]3(C)[C@]2(C(=O)CO)O1 (stereo partly specified),,inactive,inactive,4.43% (inactive),7.91,15.6,inactive
CC(=O)[C@]1(O)CCC2C3CCC4=CC(=O)CC[C@@]4(C)C3CC[C@]21C (stereo partly specified),,inactive,inactive,5.01% (inactive),6.92,12.7,inactive
CC1CCC2(OC1)OC1CC3C4CC[C@@H]5CC(O)CC[C@@]5(C)C4CC(=O)[C@]3(C)C1C2C (stereo partly specified),,inactive,inactive,9.56% (inactive),0.354,13.1,inactive
CC1(C)CC23C(=O)CCC(O)C2(C)CCC13 (stereo unspecified),inactive,inactive,inactive,0.112% (inactive),8.4,10.8,inactive
O=C(/C=C/c1ccccc1)OC1CC(O)C2(O)C=CO[C@@H](OC3OC(CO)C(O)C(O)C3O)C12 (stereo partly specified),inactive,inactive,inactive,3.28% (inactive),-10.8,7.13,inactive
O=c1cc(-c2ccc(O)cc2)oc2cc(O)ccc12,inactive,inactive,inactive,10.6% (inactive),-4.61,5.18,inactive
COc1cc(C(=O)OC2CC[C@]3(C)C4CCC5[C@]6(O)CC(O)[C@]7(O)C(CN8CC(C)CCC8[C@]7(C)O)[C@]6(O)C[C@@]53O[C@]24O)cc(OC)c1OC (stereo partly specified),,inactive,,4.04% (inactive),17.4,24.2,inactive
O=C(O)CCC(=O)C(=O)O (tested in a mixture with another compound),,inactive,inactive,3.77% (inactive),11.4,18.6,inactive
C[C@]12C=CC(=O)C=C1CCC1C2C(=O)C[C@]2(C)C1CC[C@]2(O)C(=O)CO (stereo partly specified),,inactive,inactive,8.15% (inactive),19.1,31.9,inactive
CCC(=O)OCC(=O)C1(OC(=O)CC)C(C)CC2C3C(Cl)CC4=CC(=O)C=C[C@@]4(C)C3C(O)C[C@@]21C (stereo partly specified),,inactive,inactive,4.4% (inactive),1.88,8.57,inactive
C=C1C2CC[C@@]3(C)C(c4ccoc4)OC(=O)C[C@@]13OC1CC(=O)C(C)(C)C(CC(=O)OC)[C@]12C (stereo partly specified),inactive,,inactive,0.233% (inactive),-7.73,-5.31,inactive
CC12CCC3C(CC3(C)C)C(C)(CCC1=O)O2 (stereo unspecified),,inactive,,8.76% (inactive),19,26.9,inactive
CC1=C(C(=O)O)N2C(=O)C(NC(=O)C(N)c3ccc(O)cc3)C2SC1 (stereo unspecified),,inactive,inactive,7.51% (inactive),4.8,14.9,inactive
CC(C)CC(NC(=O)OCC1c2ccccc2-c2ccccc21)C(=O)O (stereo unspecified),,inactive,inactive,2.46% (inactive),10.8,14.5,inactive
CC(=O)OC1C[C@]2(C)[C@@H](CC(O)C3[C@]4(C)CCC(O)C(C)[C@@H]4CC[C@]32C)/C1=C(/CCC=C(C)C)C(=O)O (stereo partly specified),,inactive,inactive,5.26% (inactive),12.3,24.1,inactive
CCOC(=O)C(CCc1ccccc1)NC(C)C(=O)N1C(C(=O)O)CC2CCCC21 (stereo unspecified),,inactive,inactive,8.81% (inactive),13.5,25.8,inactive
CC1(C)CCC2(C(=O)O)CC[C@]3(C)C(=CCC4[C@]5(C)CCC(O)C(C)(C)C5C(O)C[C@]43C)C2C1 (stereo partly specified),inactive,inactive,inactive,10.3% (inactive),9.57,24.8,inactive

# — PubChem BioAssay (NCATS)
